Results on 40 molecules are retold here after ChEMBL document CHEMBL1157539, “Thousands of chemical starting points for antimalarial lead identification” (Nature, 2010).

The structures appear in SMILES notation.

The test concerns Plasmodium falciparum. In words: GSK_TCMDC: Inhibition of Plasmodium falciparum 3D7 in whole red blood cells, using parasite LDH activity as an index of growth. Test compounds present at 2uM. The test is classed as functional.
With `Cc1ccc(Nc2nc3cc(Nc4ccnc(Nc5ccc(CS(C)(=O)=O)cc5)n4)ccc3o2)cc1`, the Inhibition was determined as 99%. `COc1ccc(CNC2CCN(C)CC2)cc1-c1ccc(S(=O)(=O)NCCc2ccccn2)s1.O=C(O)C(F)(F)F`: the Inhibition amounted to 100%. As for `Cl.N#Cc1ccc(CCNc2nccc(-c3cccc(CN4CCNCC4)c3)n2)cc1`, the Inhibition is given as 83%. Regarding `CC(C)c1cc2c(ccc3nc(N)nc(N)c32)o1`, the Inhibition was determined as 99%.

With `Cc1cc(-c2cccc(CNC3CCN(C)CC3)c2)ccc1S(=O)(=O)NCc1ccccc1.O=C(O)C(F)(F)F`, the Inhibition was determined as 99%. In turn, `COc1cc(Nc2ccnc3ccc(C(F)(F)F)cc23)cc(OC)c1OC` had an Inhibition of 100%. For the molecule `O=C(CC1SC(N2N=C(c3cccs3)CC2c2ccccc2)=NC1=O)Nc1ccc(Cl)cc1` (stereo not given), the Inhibition is on record as 83%. The result for `COc1ccc(-c2c(C(F)(F)F)nn(C)c2NC(=O)Nc2ccc(F)cc2F)cc1` reads 100%; that for `CN(Cc1cc(C(F)(F)F)cc(C(F)(F)F)c1)C(=O)C1CNCC1c1ccc(F)cc1.Cl` (stereo not given), 92%; that for `O=C(Nc1ccc(CCNC2=NCCN2)cc1)Nc1ccc(CCNC2=NCCN2)cc1`, 90%. On to `CC[C@H](NC(=O)c1c(CCCN2CCN(c3ccccc3)CC2)c(-c2ccccc2)nc2cc(O)ccc12)c1ccccc1`, for which the Inhibition turned out to be 96%. As to `CC(C)Cn1cc(C2CCN(CCN3CCC(CNC(=O)c4ccc(-c5ccc(C(F)(F)F)cc5)cc4)CC3)CC2)c2ccccc21`, the Inhibition is 100%. In turn, `O=C(NCCCCCN1CCC(c2c[nH]c3ccccc23)CC1)Nc1ccc(Br)cc1` yielded an Inhibition of 91%. For `CN(C)CCOc1cc(O)c2c(c1)OC(C)(C)C=C2c1cccs1`, the Inhibition is on record as 99%. Consider `CNc1nc(N/N=C/c2cc3c(cc2[N+](=O)[O-])OCO3)nc(Nc2cccc(C(F)(F)F)c2)n1`, for which the Inhibition is on record as 100%.

`CCCCCCNC(=O)C1Cc2c([nH]c3ccc(F)cc23)C2(CCN(Cc3ccccc3)CC2)N1` (stereo not given) returned an Inhibition of 97%. The molecule `COc1ccc2c(=O)c(-c3ccc(OC(F)(F)F)cc3)c(C)[nH]c2c1` displayed an Inhibition of 97%. The result for `COc1ccc(S(=O)(=O)N2CCC(NS(=O)(=O)c3ccc(F)cc3)CC2)cc1` reads 80%. `CCCCOC(=O)c1ccc(NC(=O)Nc2ccc(Cn3ncc(N4CCCNCC4)c(Cl)c3=O)cc2)cc1.O=C(O)C(F)(F)F` gave an Inhibition of 92%. On to `CNCCNCc1cccc(-c2ccc(-c3nc4cc(C(F)(F)F)ccc4[nH]3)cc2)c1.O=C(O)C(F)(F)F`, for which the Inhibition was 100%.

`CCCCCC(C)C(C)c1cc(O)c2c(c1)OC(C)(C)CC2(O)c1ccnn1C` (stereo not given) showed an Inhibition of 98%. On to `CCc1cn2c3c(cc(C(=O)N[C@@H](Cc4ccccc4)[C@H](O)CNC4CCOCC4)cc13)N(C(C)C)S(=O)(=O)CC2.O=CO`, for which the Inhibition is 98%. Take `O=C(O)C(F)(F)F.O=S(=O)(NC1CCN(c2ccnc3cc(Cl)ccc23)C1)c1cccs1` (stereo not given): the Inhibition came out at 100%. In turn, `CCCC(C)Nc1nc(C)cc(N[C@@H](CC(C)C)C(=O)NCc2ccc(C)cc2)n1.O=C(O)C(F)(F)F` (stereo not given in full) returned an Inhibition of 98%. Molecule `O=C(NC1CCCCC1)N(CCCn1ccnc1)Cc1csc(-c2ccc(CNCc3ccccc3)cc2)n1.O=C(O)C(F)(F)F` yielded an Inhibition of 97%. `CCCCOc1ccc(/C=C/c2ccc(-c3c(C)[nH]c(C)c(Cl)c3=O)s2)cc1` gave an Inhibition of 97%. `CCC(Cc1cnc2nc(N)nc(N)c2n1)c1ccc(C(=O)N[C@@H](CCC(=O)O)C(=O)O)cc1` (stereo not given in full) [EDATREXATE] showed an Inhibition of 93%. With `Cc1ccc(C2=NNC3(S2)C(=O)N(C)c2ccccc23)cc1` (stereo not given) the figure was 82%.

Take `Cc1cccc2nc(-c3ccc(-c4cccc(NC(=O)c5cncn5C)c4)cc3)[nH]c12`: the Inhibition is on record as 100%. As to `O=C(O)C[C@H](NC(=O)[C@@H]1CCCN1C(=O)c1cccc(-c2ccc(Cl)c(Cl)c2)c1)C(=O)O`, the Inhibition is 84%. In the case of `Cc1cc(C)c(NC(=O)N[C@H]2CCN(CCCCCNC(=O)/C=C/c3ccc(Cl)c(Cl)c3)C2)c(C)c1`, the Inhibition is recorded as 91%.

Consider `C=C1C(C(=O)OCC)=CN(CC)c2cc(O[C@H]3CCN(C(=O)OC(C)(C)C)C3)ccc21`, for which the Inhibition stood at 98%. Molecule `CCN(CC)CCN(Cc1ccc(-c2ccc(C(F)(F)F)cc2)cc1)C(=O)Cn1c(CCc2cccc(F)c2F)nc(=O)c2cc(F)c(F)cc21.O=C(O)C(O)C(O)C(=O)O` registered an Inhibition of 100%. `C=CCOc1ccccc1CNCC(O)c1cc(Br)cs1` (stereo not given): the Inhibition was 93%. `CCc1ccc(CN2CCC(CNC(=O)c3cc(-c4ccccc4Cl)cs3)C2)cc1.O=C(O)C(F)(F)F` (stereo not given) showed an Inhibition of 98%.

Consider `CCOc1ccc2[nH]c(C)cc(=NN=Cc3ccccc3F)c2c1`, for which the Inhibition is recorded as 100%. As for `O=C(Cc1ccc[n+]([O-])c1)Nc1cccc(-c2cccc(-c3nc4cc(F)ccc4[nH]3)c2)c1`, the Inhibition was 92%. `O=C(Nc1cc(Oc2ccc(O)cc2)cc([N+](=O)[O-])c1)c1cc(-c2ccc(F)cc2)no1`: the Inhibition was 88%. For `O=S(=O)(c1csc2ccccc12)N(CCC(O)(C(F)(F)F)C(F)(F)F)Cc1cccc(O)c1`, the Inhibition turned out to be 100%.

In the case of `CC(Cc1ccc(NC(=O)c2ccc(NCCc3ccccc3)cc2)cc1)NCCc1cccc(Cl)c1.Cl` (stereo not given), the Inhibition was 92%.

Usually Inhibition stands for the percentage by which the read-out fell short of the control. Low values mean a weak effect, high ones a strong effect.
